# The full ranking holds about 33,000 sequences; the median of “E-score (-0.5 to 0.5)” is about -0.017, and the highest 2% start at about 0.3. This is one part of a sample in which the highest values are shown more often than they occur.
# Target: T1, Sut1 (UniProt P53032)
# T1 sequence: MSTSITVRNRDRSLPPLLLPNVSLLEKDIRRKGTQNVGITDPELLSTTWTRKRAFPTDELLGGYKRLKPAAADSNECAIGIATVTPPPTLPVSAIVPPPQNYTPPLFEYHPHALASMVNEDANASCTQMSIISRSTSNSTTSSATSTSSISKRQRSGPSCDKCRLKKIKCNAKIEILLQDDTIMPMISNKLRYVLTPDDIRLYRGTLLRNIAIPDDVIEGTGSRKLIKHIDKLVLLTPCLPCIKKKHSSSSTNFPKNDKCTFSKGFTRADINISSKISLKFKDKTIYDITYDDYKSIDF
# Test: PBM E-score (8-mer binding enrichment) (E-score (-0.5 to 0.5)); higher = stronger / more preferred TF binding
# Conditions: protein concentration: 200 nM; construct: GST-full length
# Method in brief: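 Universal all-10-mer Agilent arrays, double-stranded by primer extension on fresh or once-stripped slides, were probed with about 100-200 nM GST-tagged yeast transcription factors made by PURExpress. Fluorescent anti-GST detected bound protein, and masliner normalised the scans. E-scores from the Universal PBM Analysis Suite were given to each ungapped eight-base word pooled with its reverse complement.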
row,Sequence,PBM E-score
1,GCACCTTA,-0.00495
2,AAAATAGA,0.319
3,AACAAGCG,-0.0413
4,AGGCCTTA,-0.127
5,AGCTATCA,-0.0476
6,TAATATAA,0.306
7,CTGAGTGC,-0.199
8,AACCCCTC,-0.198
9,CATCCGGG,-0.0527
10,ATATATAT,0.302
11,GGCCGGTA,0.0132
12,ATATTTAC,0.282
13,ACCAACGT,0.00237
14,CAAACTCA,0.0357
15,GCGTTACC,-0.158
16,GGCAAACA,-0.119
17,AGTATCGG,0.176
18,CCGGAAAG,0.276
19,GACGCAGC,-0.199
20,ACTCAATG,0.104
21,TCTGGTAA,-0.0251
22,CAGCATTC,-0.193
23,ATCAAGAT,0.158
24,ATCAACTC,-0.0768

row,Sequence,PBM E-score
1,ATTCGGAG,0.432
2,ACATCTGC,-0.193
3,AAACTGAA,0.171
4,ACCGGATC,0.0878
5,CCGGACAA,0.283
6,AGTCCGAA,0.49
7,CCACCCCA,-0.221
8,GACGGAGA,0.277
9,TGATATAA,0.222
10,CGCCAAAG,-0.237
11,ACGGAAGA,0.147
12,ACCGGGAA,0.145
13,CGGACAAG,0.22
14,CAGCTCCC,-0.181
15,AATAAATG,0.179
16,CGCTCCAC,-0.012
17,TCTCGGAA,0.215
18,CAGTTTTA,0.0952
19,TTATAAAA,0.314
20,AAATTATG,0.175
21,ACTCGGCT,-0.079
22,ACTTAAAC,0.241
23,GCTTCGTA,0.0454
24,AAGAGTCG,0.00242

row,Sequence,PBM E-score
1,ACTAAAAA,0.353
2,CTAGCGGA,0.0881
3,ATGAGCTA,0.0367
4,CGCGGAGA,0.387
5,CCCGAAAA,0.177
6,ATGAATAC,0.132
7,TACCGGAA,0.298
8,CGAGAGCC,-0.161
9,ATATGCAC,0.133
10,AACCGAAT,0.099
11,AACACCGC,-0.0108
12,AGGACTGA,-0.109
13,CATCTTCG,-0.0746
14,AAGGTCCT,-0.239
15,ACTCGGCG,0.0415
16,CTACCAGC,-0.212
17,CAATTCAA,0.0614
18,AGTTTTAT,0.211
19,CATGTCCA,0.0978
20,CGGCTCAG,-0.117
21,AGCAATTG,0.175
22,AGGATTTG,0.0444
23,CATCTCCC,-0.138
24,CGATTCCA,0.0585

row,Sequence,PBM E-score
1,GAGACGAA,-0.0447
2,CATGCAGA,-0.15
3,CGGAGTAA,0.483
4,CGGCGGTA,0.14
5,CGGTTTTC,0.176
6,CTTTTGAA,0.152
7,ACGGACTC,0.393
8,CGGAATTA,0.349
9,ATAATTTA,0.337
10,CCAAGTTC,-0.107
11,ATGCAATC,0.102
12,AATCGGAT,0.183
13,AAAACAAT,0.215
14,ATTTTCGG,0.345
15,CGCCATTA,0.0246
16,CAGCTATC,-0.207
17,GAAACTTC,0.0956
18,CGGACTGC,0.377
19,AGTCAAAC,-0.135
20,GTCCTCAC,-0.0725
21,ACATCGGA,0.351
22,CTCAGGAG,-0.179
23,AATTTTAC,0.27
24,AAAAAAAC,0.159

row,Sequence,PBM E-score
1,GTCCGGCA,0.317
2,AGATTCAT,0.0265
3,CGGCCGCC,-0.05
4,CCTCGGAC,0.412
5,GGCCCGGA,0.305
6,ACACTCCG,0.438
7,CTGAGCTC,0.119
8,CGCATAAG,-0.0216
9,AATTGCAG,0.0512
10,CTCCGCAG,0.364
11,ATTCCGAC,0.219
12,GATACGCA,-0.141
13,AATCCGGA,0.368
14,CGGATGCA,-0.0215
15,CGTCAACG,0.0766
16,ACACCCTA,-0.127
17,GCCTTGGA,-0.0418
18,AGGTCGGC,-0.131
19,CCGGACCA,0.241
20,ATGGAGTG,-0.0878

# Reference: the supplement of paper PMC3334620
